Compound activity from PubChem BioAssay.
Pf growth 96h – P. falciparum growth inhibition at 96 hour, primary screen for plastid delayed-death inhibitors | P. falciparum luciferase reporter growth, 96 h | Potency, µM (titrated, usually from 28.7 µM), inactives show at the top dose activity change, negative = inhibition, hits mostly inhibitors | 320,000 tested, 6.9% active | AID 504834; note: % is set by controls: 0 for no effect and ±100 for the full control effect
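Luminescence readout: decreased luciferase signal marks inhibited growth of reporter-expressing P. falciparum in infected red cells (2% hematocrit, 0.05% parasitemia final), exposed to compound two generations (96 h, 37 C, 5% CO2).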
NS1 inh – inhibitors of influenza NS1 protein function; Potency, µM (doses to about 46.1 µM), for the others: top-dose activity, positive = more growth; 270,000 tested, 0.4% active; AID 2326; calls by dose curve; note: actives are rising curves; nearly all actives have a fitted effect of over 50% in size
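Compounds were scored for reversing the slow growth caused by influenza A NS1 in S. cerevisiae, measured by optical density at 600 nm. Assay medium contained 2% galactose at pH 6.0; NS1-free yeast of the same strain were the positive control.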
SARS PLpro yeast – SARS-CoV PLP inhibition in yeast. Potency, µM (doses to about 32.9 µM), without a hit: top-dose activity, positive = growth rescue, usual class: activators. 330,000 tested, 0.19% active. S. cerevisiae expressing SARS-CoV PLpro, growth rescue. AID 485353; calls by dose curve; note: 0% is about no effect; nearly all actives have a fitted effect of over 55% in size
Pf growth 48h – inhibits P. falciparum growth in the first generation, 48 h; P. falciparum luciferase growth in erythrocytes, 48 h; Potency, µM (top dose mostly 28.7 µM), inactives show at the highest dose activity change, negative = inhibition, actives largely listed as inhibitors; 310,000 tested, 5.9% active; AID 504832; note: % is set by controls: 0 for no effect and ±100 for the full control effect
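Compounds are pin-transferred into medium, infected erythrocytes (2% hematocrit, 0.1% parasitemia final) are added, and plates sit one parasite generation at 37 C in 5% CO2. Detection reagent is then added and luminescence measured.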
* marks the source's active call; other numbers are inactive results; u = inconclusive; x = no result given; ! = repeats disagree; [ ] = another dose, or the depositor's remark. In the library only some 10% were active in any assay of this set; here they are far more common. Unless noted, calls come from the whole dose curve; as a rule, active = well fitted inhibition curve with a large enough effect; inconclusive = small, poorly fitted or top-dose-only effect, or another doubt; inactive = no such curve, though single readings can be large or run the other way. Potency is the fitted concentration of half-maximal effect.

SMILES	Pf growth 96h	NS1 inh	SARS PLpro yeast	Pf growth 48h
CCN(CC(=O)Nc1ccc(S(=O)(=O)N2CCCC2)cc1)CC(=O)Nc1ccccc1C(F)(F)F	x	x	3%	x
Fc1ccc(-n2c(Cc3ccccc3)nnc2SCc2nc(-c3cccs3)no2)cc1	-27%	-65%	-18%	10µM*
O=C(NCCC(=O)N1CCN(Cc2c(F)cccc2Cl)CC1)c1ccc(Cl)cc1	u	x	-3%	u
Cc1cc(C)c(S(=O)(=O)N2CCN(C(=O)CCOc3ccccc3C)CC2)c(C)c1	u	x	0%	13µM*
C[N+]1=C(/C=C/Nc2ccccc2Cl)C(C)(C)c2ccccc21	u	-8%	-7%	12µM*
COCCCNC(=O)CCc1nc2cccnc2n1Cc1ccccc1	8.3µM*	3%	4%	31%
COc1ccc(C2/C=C\CN(C(=O)c3ccc(C)cc3)CC(=O)N2Cc2ccc(F)cc2)cc1 (stereo unspecified)	u	1%	-1%	u
S=C(NCCc1ccccc1)NCC(c1ccco1)N1CCCCC1 (stereo unspecified)	2.6µM*	2%	1%	u
N=c1c2c(ncn1CCCO)Oc1ccc3ccccc3c1C2c1ccccc1 (stereo unspecified)	u	-2%	-1%	u
CNc1nc(Cl)nc(NC(C)(C)C)n1	36%	12%	2%	10%
CC(=O)Nc1ccc(S(=O)(=O)N2CCN(C(=O)c3ncoc3-c3ccccc3C)CC2)cc1	-28%	-49%	-2%	-17%
CN(CC(=O)N1CCN(c2ccccn2)CC1)S(=O)(=O)c1cccc2nsnc12	9.3µM*	-9%	23%	-29%
CCC(C)(C)n1nnnc1C(c1cccnc1)N1CCC(Cc2ccccc2)CC1 (stereo unspecified)	u	-3%	1%	11%
Cc1cc(C)cc(N2CCCn3c2nc2c3c(=O)n(CC(=O)OCc3ccccc3)c(=O)n2C)c1	15%	-56%	5%	u
COc1cc2c(cc1OC)CN(c1ccc([N+](=O)[O-])cc1Cl)CC2	u	-10%	-42%	u
CN=C(Nc1ccc(Br)cc1)SC1CC(=O)N(c2ccc(OC)cc2)C1=O (stereo unspecified)	4%	0%	-3%	u
Cc1ccccc1S(=O)(=O)NCC1CCCO1 (stereo unspecified)	35%	-2%	-4%	17%
CCOC(=O)C1=C(C)N=c2s/c(=C\c3cccc(OCC(=O)O)c3)c(=O)n2C1c1ccccc1 (stereo unspecified)	0.93µM*	27%	-2%	12µM*
COC(=O)[C@H]1C[C@@H]1[C@H](NC(=O)c1ccccc1)c1ccccc1	u	-5%	11%	34%
Cc1ccc(NC(=O)CN2C(=O)NC(Cc3c[nH]c4ccccc34)C2=O)cc1S(=O)(=O)N1CCCCC1 (stereo unspecified)	u	14%	20%	-12%
CCOC(=O)N1CCC(N2Cc3cccc(C(=O)Nc4cccc(F)c4)c3C2=O)CC1	u	x	2%	u
CCCC(c1nnnn1CC1CCCO1)N1CCN(c2cc(Cl)ccc2C)CC1 (stereo unspecified)	-1%	-57%	-12%	13µM*
COC(=O)c1ccc(OCC(O)CN2CCN(CC(O)COc3ccc(C(=O)OC)cc3)CC2)cc1 (stereo unspecified)	77%	0%	-1%	u
CN1CCN(c2ccc(S(=O)(=O)N3CCCCC3)cc2NC(=O)CCc2ccccc2)CC1	u	x	3%	9.3µM*
OC(COc1ccc2ccccc2c1)CN1CCN(c2ccc(F)cc2)CC1 (stereo unspecified)	-28%	-6%	-4%	17%
SMILES	Pf growth 96h	NS1 inh	SARS PLpro yeast	Pf growth 48h
Cc1cc(C)cc(OCC(=O)OCC(=O)N2CC(=O)Nc3ccccc32)c1	35%	x	-1%	u
O=C(O)CC1CCC(=C(Cl)Cl)C1 (stereo unspecified)	12µM*	-62%	3%	-1%
C#CCN1C(C)=C(C(=O)OC)C(c2cccc([N+](=O)[O-])c2)C(C(=O)OCC)=C1C (stereo unspecified)	u	-44%	x	13µM*
COc1cc(OC)c(-c2nn3c(C4CCCCC4)nnc3s2)cc1OC	44%	-78%	1%	5.2µM*
Cc1c(NC(=S)NC(=O)c2cccc(Cl)c2)c(=O)n(-c2ccccc2)n1C	u	19%	3%	29%
CCn1c(N2CCN(S(=O)(=O)c3ccc(OC)cc3)CC2)nc2ccccc21	12µM*	-64%	-2%	u
CCCCNC(=O)c1ccc(N2CCOCC2)c(NS(=O)(=O)c2ccc(OC)cc2)c1	49%	-28%	7%	7.4µM*
Cn1c(=O)c2c(nc(CN3CCN(C(c4ccccc4)c4ccccc4)CC3)n2CCCO)n(C)c1=O	-5%	-10%	-1%	2.9µM*
COc1cc(C)ccc1N(CCCN1C(=O)c2cccc3cccc(c23)C1=O)C(=O)c1cccs1	9.3µM*	u	6%	u
NNC(=S)NC1CCCCCCCCCCC1	10µM*	-1%	0%	u
COc1ccc(C(=O)Nc2ccc(N3CCN(C)CC3)cc2)cc1	0.093µM*	-24%	-3%	107%
COC(=O)c1ccc(NC(=O)CCN2CCN(Cc3ccccc3)CC2)cc1	-27%	-2%	-2%	13µM*
COC(/C(=N/O)c1ccc(Cl)cc1)c1ccccc1 (stereo unspecified)	2.3µM*	-38%	-9%	2.1µM*
CCCCn1c(CN2CCN(c3ccccc3)CC2)nc2c1c(=O)n(C)c(=O)n2C	u	-28%	-1%	u
c1ccc(CNc2nc(-c3ccccn3)nc3ccccc23)cc1	0.66µM*	-14%	-6%	1.5µM*
O=C1CCC(C(=O)NCc2ccccc2)N1 (stereo unspecified)	-16%	3%	1%	4%
O=C(NCc1ccccc1F)C1CCCN1C(=O)Nc1ccc(Cl)cc1 (stereo unspecified)	0%	-1%	0%	1%[0.00184 µM]
O=C(Cc1ccc([N+](=O)[O-])cc1)N1CCN=C1SCc1ccccc1	-18%	7%	1%	u
COC(=O)c1ccc(NC(=O)COC(=O)c2nc3nccc(C)n3n2)cc1	u	x	-1%	9%
CCOC(=O)c1cc2c(ccn2C)n1CC(=O)N1CCC(Cc2ccccc2)CC1	u	-48%	-5%	10µM*
Cc1noc(C)c1CSCC(=O)NCCN1C(=O)S/C(=C\c2ccccc2F)C1=O	u	x	-1%	u
Cc1ccc2c(c1)C(=O)CC1(CCCCCC1)O2	80%	3%	-1%	54%
O=C(COC(=O)c1ccc([N+](=O)[O-])o1)Nc1ncc(Cl)cc1Cl	x	x	-18%	x
COc1ccc(OC)c(NC(=O)c2nnn(CC(=O)Nc3ccc4c(c3)OCO4)c2N)c1	15%	6%	3%	-9%
Cc1ccc(NC(=O)C2CCCNC2=O)nc1 (stereo unspecified)	2%	6%	1%	16%
CCOC(=O)c1c(CN2CCOCC2)n(C)c2cc(Br)c(O)c(CN(C)C)c12	u	u	0%	10µM*
Cc1ccc(C(=O)OCN2C(=O)c3ccccc3C2=O)cc1S(=O)(=O)N1CCOCC1	11%	x	2%	6%
CCN1CCN(c2nc3c(C)cccn3c(=O)c2/C=C(\C#N)S(=O)(=O)c2ccc(C)cc2)CC1	4.1µM*	-2%	-1%	13%
CCOC(=O)c1sc(=S)n(-c2ccccc2Cl)c1SC	2.6µM*	0%	-22%	13µM*
